Out of some 66,000 compounds screened, about 960 (1.5%) showed an effect of 50% or more. Only a selection was taken, and strong results are over-represented in it overall.
Test system: Trypanosoma brucei
Assay: Trypanosoma brucei 72 hour study
Assay type: functional, organism-based
Set-up: scale not given: in the data most compounds retested in dose-response had high values

O=C(C1CCOCC1)N1CCc2ncc(CN3CCCC3)n2CC1.O=C(O)C(F)(F)F
Percent Effect (30.3 µM, […]): -192.2%

COc1cccc(-c2nc(C)c(C(=O)N[C@@H](CC(C)C)C(=O)O)s2)c1
Percent Effect (30 µM, 30.03 µM): -38.77%

CNC(=O)C(CC(C)C)NC(=O)c1cccc(-c2nc(C)cs2)c1 (centres undefined)
Percent Effect (30.3 µM, […]): 71.45%

CNC(=O)C(CC(C)C)NC(=O)c1cccc(-c2n[nH]c(C)n2)c1 (centres undefined)
Percent Effect (30.3 µM, […]): -198.3%

NC(=O)NCC(=O)N1C[C@H]2CC[C@@H]1CN(Cc1cscn1)C2
Percent Effect (30 µM, 30.03 µM): -50.24%

CN(C)[C@@H]1CCN(CC2CC2)[C@H]1Cc1cnn(C)c1.O=C(O)C(F)(F)F.O=C(O)C(F)(F)F
Percent Effect (30.3 µM, […]): -399.8%

O=c1[nH]c(-c2ccncc2)ncc1-c1ccnc(NC2CCCCC2)n1
Percent Effect (30.3 µM, […]): -18.66%

COc1ccc2[nH]cc(-c3ccnc(N4CCC(C)CC4)n3)c2c1
Percent Effect (30.3 µM, […]): 23.49%

COc1ccc2[nH]cc(-c3ccnc(NC4CCCC4)n3)c2c1
Percent Effect (30.3 µM, […]): 82.65%

COCCN1CCC2(CCC(=O)N2Cc2csc(C)n2)CC1.O=C(O)C(F)(F)F.O=C(O)C(F)(F)F
Percent Effect (30.3 µM, […]): -13.8%

CC(=O)N1[C@@H](C(=O)NCC2CC2)C[C@@H]2CN(Cc3nccs3)C[C@@H]21.O=C(O)C(F)(F)F
Percent Effect (30.3 µM, […]): -16.07%

COc1cc(C(=O)N(CCC#N)Cc2ccccn2)ccc1C
Percent Effect (30 µM, 30.03 µM): 33.36%

Cc1ccc(C(=O)N(CCC#N)Cc2ccccn2)cc1C
Percent Effect (30 µM, 30.03 µM): 52.21%

COc1cc(C(=O)N(CCC#N)Cc2ccccn2)cc(OC)c1C
Percent Effect (30 µM, 30.03 µM): 4.832%

Cc1cnn(C2CCCN(C(=O)c3ccc(-n4cccn4)nc3)C2)c1 (centres undefined)
Percent Effect (30.3 µM, […]): -2.436%
Percent Effect (10 mM, 10 mM as filed; unlikely as a test dose): -29.12%

O=C(O)C(F)(F)F.O=C1CCCN1Cc1nnn2c1CN(c1cccnc1)CCC2
Percent Effect (30.3 µM, […]): -14.81%

Cc1ccc(CN2Cc3c(C(=O)N4CCCC4)nn(C)c3C2)s1.O=C(O)C(F)(F)F
Percent Effect (30 µM, 30.03 µM): -54.81%

CN(C)Cc1nnn2c1CN(Cc1cccnc1)CCC2.O=C(O)C(F)(F)F.O=C(O)C(F)(F)F.O=C(O)C(F)(F)F
Percent Effect (30 µM, 30.03 µM): -10.93%

Cc1cc(C)n(-c2ccccc2NC(=O)NCCCN(C)S(C)(=O)=O)n1
Percent Effect (30 µM, 30.03 µM): -25.36%

Cc1nn(-c2ncnc3[nH]cnc23)c2c1C(CC(C)C)CC(=O)N2 (centres undefined)
Percent Effect (30 µM, 30.03 µM): 53.52%

CC(C)CC1SCC(=O)Nc2c1cnn2C(C)C (centres undefined)
Percent Effect (30 µM, 30.03 µM): 38.7%

Cc1nn(-c2ncnc3[nH]cnc23)c2c1C(C(C)C)CC(=O)N2 (centres undefined)
Percent Effect (30 µM, 30.03 µM): 16.15%

Cc1nn(-c2ncnc3[nH]cnc23)c2c1C(C(C)(C)C)CC(=O)N2 (centres undefined)
Percent Effect (30 µM, 30.03 µM): 101.7%

Cc1nn(-c2ccccc2)c2c1C(c1ccc(C(=O)O)cc1)CC(=O)N2 (centres undefined)
Percent Effect (30 µM, 30.03 µM): 16.38%

Cc1ccc(-n2nc(C)c3c2NC(=O)CC3c2cnc(N)s2)cc1 (centres undefined)
Percent Effect (30.3 µM, […]): 2.745%

CC[C@@H](CO)Nc1cc(-c2cn[nH]c2)ncn1
Percent Effect (30.3 µM, […]): -17.33%

Cc1ccc(CN(CCCn2ccnc2)Cc2cnc(N(C)C)nc2)s1.O=C(O)CC(O)(CC(=O)O)C(=O)O
Percent Effect (30.3 µM, […]): -19.58%

COc1cccc(-c2cnc(C3CCNCC3)cn2)c1
Percent Effect (30.3 µM, […]): -29.22%

CSc1nccc(N2CCCC(c3nccn3C(C)C)C2)n1 (centres undefined)
Percent Effect (30 µM, 30.03 µM): -62.98%

COc1ccc(OCc2sc(C3(O)CCCNCC3)nc2C)cc1.Cl (centres undefined)
Percent Effect (30.3 µM, […]): 57.18%

CC(C)n1ccnc1C1CCCN(c2ccnc3ccccc23)C1 (centres undefined)
Percent Effect (30 µM, 30.03 µM): 44.45%

Cc1cccc(CNC(=O)CNc2cc(CO)ccc2Cl)c1
Percent Effect (30 µM, 30.03 µM): 50.69%

Cc1ccc(CN(CCCn2ccnc2)Cc2c[nH]cn2)s1.O=C(O)CC(O)(CC(=O)O)C(=O)O
Percent Effect (30.3 µM, […]): 1.137%

c1ccc(-c2nc3c(c(NCc4nnc5n4CCC5)n2)CCNC3)cc1
Percent Effect (30.3 µM, […]): 7.408%

CCCn1cc(-c2cc(-c3c[nH]cn3)c(C#N)c(N)n2)c(C)n1
Percent Effect (30 µM, 30.03 µM): 58.89%

Cn1nc(C(=O)NCc2cccs2)c2c1CCS(=O)(=O)C2
Percent Effect (30.3 µM, […]): -10.45%

CS(=O)(=O)c1ccc(-c2cnc(C3CCCN3)cn2)cc1.Cl (centres undefined)
Percent Effect (30.3 µM, […]): -27.05%

O=C1NCC2(CCCN(Cc3ccc(Cl)s3)C2)Oc2ccccc21 (centres undefined)
Percent Effect (30 µM, 30.03 µM): 12.52%

CCCc1nc(NCC(=O)N2CCOCC2)c2c(n1)c(C)nn2CC
Percent Effect (30.3 µM, […]): -24.9%

CCOc1cc(CNC(=O)c2cnn(CC)c2C(F)(F)F)ccn1
Percent Effect (30 µM, 30.03 µM): 1.219%

FC1(F)CCN(Cc2cccnc2)CC12CCN(c1ccccc1)C2.O=C(O)C(F)(F)F.O=C(O)C(F)(F)F.O=C(O)C(F)(F)F (centres undefined)
Percent Effect (30.3 µM, […]): 100.3%

FC1(F)CCN(Cc2ccccn2)CC12CCN(c1ncccn1)C2.O=C(O)C(F)(F)F (centres undefined)
Percent Effect (30.3 µM, […]): -64.14%

CC(C)(C)NC(=O)NC(=O)CNc1c(F)cccc1N1CCCC1
Percent Effect (30 µM, 30.03 µM): -52.35%

CCCc1cncnc1N1CCC(NCc2ccncc2)CC1
Percent Effect (30 µM, 30.03 µM): -66.51%

Cn1cc(CN2CCC3(CCN(c4cnn(C)c4)C3=O)C2)cn1.O=C(O)C(F)(F)F (centres undefined)
Percent Effect (30 µM, 30.03 µM): -6.498%

CN(C)Cc1cn2c(n1)CN(C(=O)Cc1ccsc1)CC2.O=C(O)C(F)(F)F
Percent Effect (30 µM, 30.03 µM): -42.4%

CC(C)CNC(=O)[C@H]1CCS(=O)(=O)[C@@H]2CN(CC(C)C)C[C@H]12.O=C(O)C(F)(F)F
Percent Effect (30.3 µM, […]): -19.44%

CC(C)(C)NC(=O)CN1CCNCC1.Cl.Cl
Percent Effect (30 µM, 30.03 µM): -49.47%

CCOCC1c2c(cnn2CC2CC2)CCN1Cc1nccs1.O=C(O)C(F)(F)F.O=C(O)C(F)(F)F (centres undefined)
Percent Effect (30.3 µM, […]): -3.24%

Cc1cc(NC(C)c2nnn[nH]2)n2nc(C)c(C)c2n1 (centres undefined)
Percent Effect (30 µM, 30.03 µM): 85.64%

O=C(O)C(F)(F)F.O=C1CC2(CNCCN(C(=O)Nc3ccccc3)C2)CN1 (centres undefined)
Percent Effect (30.3 µM, […]): -24.96%

Cc1noc(C)c1CN1CCc2ncnc(-c3ccccc3)c2CC1.O=C(O)C(F)(F)F
Percent Effect (30.3 µM, […]): -55.88%

CC(C)(C)n1ncc2c1CCCC2NCc1cccc2c1OCCO2 (centres undefined)
Percent Effect (10 µM): 0.9444%
Percent Effect (30.3 µM, […]): 51.24%

CCn1ncc2c1CCCC2NCc1cccc2c1OCCO2 (centres undefined)
Percent Effect (30 µM, 30.03 µM): 6.251%

CC(C)(C)n1ncc2c1CCCC2NCc1cccc2c1OCO2 (centres undefined)
Percent Effect (30 µM, 30.03 µM): -18.28%

Cc1ccc(N2C[C@H](C)[C@]3(CCN(c4cccnc4)C3=O)C2)nn1.O=C(O)C(F)(F)F.O=C(O)C(F)(F)F
Percent Effect (30.3 µM, […]): -32.51%

O=C(NC1CCCC1)[C@@H]1C[C@@H]2CCN(Cc3ccoc3)C[C@H]2O1.O=C(O)C(F)(F)F
Percent Effect (30.3 µM, […]): -88.78%

Cc1nc(CN2CCO[C@@H]3CN(C(=O)CC4CC4)CC[C@@H]3C2)cs1
Percent Effect (30 µM, 30.03 µM): 61.23%

Cc1nc(CN2CCO[C@@H]3CN(C(=O)CN(C)C)CC[C@@H]3C2)cs1
Percent Effect (30 µM, 30.03 µM): 8.371%

Cc1nc(CN2CCO[C@@H]3CN(C(=O)CC4CC4)C[C@@H]3C2)cs1.O=C(O)C(F)(F)F
Percent Effect (30 µM, 30.03 µM): 48.86%

CCC(=O)N1CCC2(CC1)C(c1cccnc1)CC(=O)N2CCOC.O=C(O)C(F)(F)F (centres undefined)
Percent Effect (30.3 µM, […]): -33.93%

CO[C@H]1CN(C(=O)c2cccnc2)[C@@H]2CCCO[C@H]12.O=C(O)C(F)(F)F
Percent Effect (30.3 µM, […]): -49.74%

CC(O)CNCc1ccc(OCc2ccc3c(c2)OCCO3)cc1.Cl (centres undefined)
Percent Effect (30 µM, 30.03 µM): -67.49%

COc1cccc(CNC(C)C)c1OCc1ccc(C)cc1.Cl
Percent Effect (30 µM, 30.03 µM): -4.618%

COc1cc(CNCC(C)O)cc(Cl)c1OCc1ccc(C)cc1.Cl (centres undefined)
Percent Effect (30 µM, 30.03 µM): 97.25%

COc1ccc(C[C@H]2CNCC[C@H]2OC)cc1.O=C(O)C(F)(F)F
Percent Effect (30.3 µM, […]): 13.15%

Cl.c1cnc(N2CCCC(NCc3ccc(-n4ccnc4)cc3)C2)nc1 (centres undefined)
Percent Effect (30.3 µM, […]): 10.24%

Cc1n[nH]c2ncc(CNC3CCN(Cc4ccccn4)CC3)cc12.Cl
Percent Effect (30 µM, 30.03 µM): -2.543%

Cc1n[nH]c2ncc(CNC3CCCN(c4ncccn4)C3)cc12.Cl (centres undefined)
Percent Effect (30 µM, 30.03 µM): 72.79%

COc1cccc(S(=O)(=O)N2C[C@@H](N(C)C)[C@H](C(C)C)C2)c1
Percent Effect (30 µM, 30.03 µM): -34.95%

CC(C)[C@@H]1CN(S(=O)(=O)c2cccc(C(=O)O)c2)C[C@H]1N(C)C
Percent Effect (30 µM, 30.03 µM): 98.32%

CC(C)S(=O)(=O)N1CCC(Cc2cccc(C(=O)O)c2)C1 (centres undefined)
Percent Effect (30 µM, 30.03 µM): -22.39%

COCCN1CC2(CCOCC2)c2cc(NC(=O)C3CC=CC3)ccc21.O=C(O)C(F)(F)F
Percent Effect (30.3 µM, […]): 4.18%

COc1cc(-c2cc(-c3ccn(C)c3)nc(N)c2C#N)cc(OC)c1O
Percent Effect (30 µM, 30.03 µM): -22.54%

Cc1noc(C)c1-c1ccc(C2CCCN2C(=O)Cn2ccnc2)nc1 (centres undefined)
Percent Effect (30.3 µM, […]): -4.122%

CN(C)C(=O)CN1CCCC(c2nccnc2-c2cccc(Cl)c2)C1 (centres undefined)
Percent Effect (30.3 µM, […]): -2.355%

CN(C)C(=O)CN1CCCC(c2cncc(-c3cccc(Cl)c3)n2)C1 (centres undefined)
Percent Effect (30.3 µM, […]): 53.32%

CN(C)C(=O)CN1CCC(c2cncc(-c3cccc(Cl)c3)n2)CC1
Percent Effect (30.3 µM, […]): 45.69%

CO[C@H]1C[C@@H]2CN(C(=O)c3cccc4c3OCCO4)C[C@@H]2C1
Percent Effect (30.3 µM, […]): -23.55%

O=C(C1CC1)N1CC[C@H](O)[C@@H]1Cc1ccccc1
Percent Effect (30.3 µM, […]): -5.545%

CC(C)c1cc(N2CCSCC2)n2nccc2n1
Percent Effect (30.3 µM, […]): -15.7%

CC(C)c1cc(N2CCC[C@H](N)C2)n2nccc2n1
Percent Effect (30.3 µM, […]): -37.71%

CC(C)c1cc(N2CCC(N)CC2)n2nccc2n1
Percent Effect (30 µM, 30.03 µM): 38.85%

CC(C)c1cc(N2CCC(C(C)N3CCCC3)CC2)n2nccc2n1 (centres undefined)
Percent Effect (30.3 µM, […]): 88.53%

CC(C)c1cc(N2CCC(N(C)C)C2)n2nccc2n1 (centres undefined)
Percent Effect (30.3 µM, […]): 4.814%

CC(C)c1cc(N2CC[C@H](F)C2)n2nccc2n1
Percent Effect (30.3 µM, […]): 99.84%

COc1ccc(CN2CCc3sccc3C2C)cc1CN1CCOCC1.Cl (centres undefined)
Percent Effect (30.3 µM, […]): -20.22%

COc1cc(C(=O)Nc2nc(C)no2)cc(Cl)c1OC
Percent Effect (10 µM): -54.4%

O=C(O)C(F)(F)F.O=C(O)C(F)(F)F.c1cc(CN2CCO[C@H]3[C@H](OCCN4CCCC4)CC[C@@H]32)co1
Percent Effect (30.3 µM, […]): -5.554%

CCCN1CCC(c2cc(CCOc3ccc(C(F)(F)F)cc3)[nH]n2)C1 (centres undefined)
Percent Effect (30.3 µM, […]): 85.59%

Clc1ccc(OCCc2cc(C3CCN(c4ncccn4)C3)n[nH]2)cc1 (centres undefined)
Percent Effect (30.3 µM, […]): 28.73%

Br.COc1ccc(OCCc2cc(C3CCN(CC(C)C)C3)n[nH]2)cc1 (centres undefined)
Percent Effect (30.3 µM, […]): 20.63%
